Measured values reported in PubChem BioAssay.
Calls of active or inactive are those of the source.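 Rule for the calls: active = thallium flux through the channel raised or lowered by more than 3 SD from vehicle-only wells, actives on both sides; inactive = the rest.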

tested on: F380Y; experiment: BK channel mutant inhibitors and activators – cell-based, U2OS BacMam, thallium flux, beta subunits, selectivity assay, profiling panel (AID 1259406); conditions: U2OS BacMam BK variants, at 30 µM;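 note: initial slope of Thallos dye fluorescence rise after thallium is added; log ratio against the mean of 0.3% DMSO vehicle wells on the same plate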

Compound | log fold change Tl+ flux
COC(=O)c1ccc(C=Cc2cccc(Cl)c2)s1 | -0.0764 (inactive)
COc1ccc(C(=O)NNC(=O)c2c(OC)cc(C(F)(F)F)cc2C(F)(F)F)cc1 | 0.044 (inactive)
Cn1c(SCCS(=O)(=O)c2ccc(OC(F)(F)F)cc2)nnc1C(F)(F)F | -0.047 (inactive)
O=C(O)c1cccc(CSc2cccs2)c1 | 0.0692 (inactive)
Cc1onc(-c2c(Cl)cccc2Cl)c1C1=NCCO1 | -0.0274 (inactive)
CCOC(=O)c1cc(CC)sc1NC(=O)C(Cl)(Cl)Cl | -0.00144 (inactive)
Cc1nn(-c2ccccc2)nc1C(=O)NNC(=O)CSCc1cccc2ccccc12 | 0.029 (inactive)
Cc1oc(S(=O)(=O)N2CCOCC2)cc1C(=O)Nc1ccc(F)cc1 | 0.119 (active)
Cc1ccc(S(=O)(=O)NC(=O)Nc2nc(-c3ccc(C)c(Cl)c3)c(C)s2)cc1 | 0.099 (inactive)
CCCn1c(=O)c(Br)cn(-c2ccccc2C)c1=O | -0.00732 (inactive)
CCOC(=O)Cn1c(-c2c(Cl)cccc2Cl)noc1=O | 0.00248 (inactive)
Cc1nn(C)c(NCc2cccs2)c1[N+](=O)[O-] | 0.0023 (inactive)
Nc1ccc(Cl)cc1-c1nc2ccccc2[nH]1 | -0.0882 (inactive)
COC(=O)CC1(C(=O)OC)Oc2ccc(Br)cc2C(=O)N1c1cccc(Cl)c1Cl (stereo not given) | -0.195 (active)
Cc1c(C(=O)Nc2ccc(N3CCOCC3)c(Cl)c2)cnn1-c1ccc(F)cc1 | -0.0177 (inactive)
CC(=O)OCC(OC(C)=O)C(OC(C)=O)C(OC(C)=O)C(C#N)OC(C)=O (stereo not given) | 0.0435 (inactive)
C#CC1(NC(=O)c2ccc(-c3ccc(CC)cc3)cc2)CCCCC1 | 0.0109 (inactive)
Cc1cnc(N)c(C)n1 | 0.0781 (inactive)
CCOC(=O)c1ccc(N2CCOCC2)c(N=Cc2cc(Cl)cc(Cl)c2O)c1 | 0.0511 (inactive)
O=C(CC(=O)NNC(=O)c1ccc(F)cc1)NNC(=O)c1ccc(F)cc1 | 0.0677 (inactive)

Compound | log fold change Tl+ flux
Cc1ccccc1C=C1N=C(c2ccccc2)OC1=O | -0.012 (inactive)
O=C(CCn1nc(-c2ccc(F)cc2)ccc1=O)NCc1ccccc1 | 0.0369 (inactive)
N=c1c(C(N)=O)cc2c(=O)n3ccccc3nc2n1Cc1ccco1 | 0.0339 (inactive)
Cc1nn(-c2ccccc2)nc1CNC(=O)COc1ccccc1 | -0.0388 (inactive)
Cc1cc(C)n2nc(Sc3ncccc3[N+](=O)[O-])nc2n1 | 0.0293 (inactive)
CCOC(=O)NN=C(C)C(C)=NNC(=O)OCC | -0.0316 (inactive)
CC(C)(C)NC(=O)NCCO | 0.0116 (inactive)
Cc1ccccc1S(=O)(=O)NCc1ccc(N2CCN(C)CC2)cc1 | -0.0156 (inactive)
CN(C1CCCCC1)S(=O)(=O)c1cccs1 | -0.0928 (inactive)
O=C(CN1c2ccccc2Sc2ccccc21)NN=Cc1ccco1 | 0.028 (inactive)
CC(=O)Nc1ccc(OCC(=O)N2CCN(c3ncc(C(F)(F)F)cc3Cl)CC2)cc1 | 0.046 (inactive)
Cc1ccc(S(=O)(=O)Oc2c(Cc3ccccc3)c(=O)n(C)c3ccccc23)cc1 | -0.047 (inactive)
CCN1CCC(O)(C#Cc2ccccc2)CC1 | -0.00462 (inactive)
O=C(OCCSc1sccc1[N+](=O)[O-])c1ccc(Cl)cc1 | -0.00334 (inactive)
Oc1c(Cl)cc(Cl)cc1C=Nc1nccs1 | 0.115 (active)
Cc1cc(NC(=O)Nc2nc(-c3ccc(C)c(Cl)c3)c(C)s2)c(C(F)(F)F)o1 | 0.0531 (inactive)
COCCCNC(=O)C(C#N)=CN(C)C | -0.062 (inactive)
O=C1c2cc(S(=O)(=O)O)ccc2CCC1S(=O)(=O)O (stereo not given) | 0.0577 (inactive)
CN(C)c1ccc(C=NNC(N)=S)c(Cl)c1 | 0.178 (active)
CC(C)=CC(C)=NNc1c([N+](=O)[O-])cc(C(F)(F)F)cc1[N+](=O)[O-] | 0.0422 (inactive)
